# Vif-A3F inh: qHTS for Inhibitors of Vif-A3F Interactions: qHTS | HeLa A3F-eYFP + Vif (tagged APOBEC3F with the HIV-1 protein that degrades it), YFP fluorescence increase | Potency, µM (highest dose often 46.1 µM), for inactives: at the top dose activity, negative = active | hit rate 0.2% among 390,000 | AID 602313, 2012; also: potency is read from the fitted curve at half-maximal effect; % of control where 0% means no effect; nearly all actives have a fitted effect of over 65% in size
#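 HeLa cells stably expressing A3F-eYFP plus Vif, plated and incubated overnight at 37 deg C, then exposed to compounds overnight at 37 deg C. Blocked degradation read as raised yellow fluorescence (Ex 488/Em 500-530).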
# IL-2 act: qHTS of IL-2 Activators. IL-2 activation reporter assay, cell-based qHTS; stimulated with anti-CD3/CD4/CD28 beads; in transgenic mouse T cells. activation, % (series mostly up to about 46 µM). hit rate 0.065% among 360,000; in the data active = activation above about 50%; inconclusive = mostly about 30% to 49%; also: 0% is about no effect
#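 Quantitative HTS in unstimulated transgenic mouse T cells, with memory T cells as non-tolerant control and PMA/ionomycin as tolerance-bypass control. Compound pretreatment lasted 60 minutes before 18 h bead stimulation; EGFP/DsRed fluorescence read.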
# PKM2 act: qHTS Assay for Activators of Human Muscle isoform 2 Pyruvate Kinase; hit rate 0.34% among 260,000; Pyruvate kinase PKM (Homo sapiens), P14618; purified PKM2, Kinase-Glo ATP luminescence, activation; response scale: 0% is enzyme alone, no compound; Potency, µM (top dose mostly 57.5 µM), inactives show at the top dose activation, usual class: activators; AID 1631, 2009; also: potency is read from the fitted curve at half-maximal effect; % is scaled to controls: 0 for no effect and ±100 for the full control effect; nearly all actives have a fitted effect of over 55% in size
#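 ATP formation by purified human PK-M2, quantified via coupled luciferase luminescence after 1 h at room temperature with 0.1 mM ADP and 0.5 mM PEP final.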
# GCN5L2 inh-1: qHTS Assay for Inhibitors of GCN5L2. AID 504327, 2011. GCN5L2 HAT assay, ThioGlo1 CoA-SH fluorescence. hit rate 0.21% among 390,000. Potency, µM (doses to about 58.9 µM), for inactives: top-dose activity change, negative = inhibition, usual class: inhibitors; also: potency is read from the fitted curve at half-maximal effect; % is scaled to controls: 0 for no effect and ±100 for the full control effect
# Target sequence (Q92830 whole entry, looked up): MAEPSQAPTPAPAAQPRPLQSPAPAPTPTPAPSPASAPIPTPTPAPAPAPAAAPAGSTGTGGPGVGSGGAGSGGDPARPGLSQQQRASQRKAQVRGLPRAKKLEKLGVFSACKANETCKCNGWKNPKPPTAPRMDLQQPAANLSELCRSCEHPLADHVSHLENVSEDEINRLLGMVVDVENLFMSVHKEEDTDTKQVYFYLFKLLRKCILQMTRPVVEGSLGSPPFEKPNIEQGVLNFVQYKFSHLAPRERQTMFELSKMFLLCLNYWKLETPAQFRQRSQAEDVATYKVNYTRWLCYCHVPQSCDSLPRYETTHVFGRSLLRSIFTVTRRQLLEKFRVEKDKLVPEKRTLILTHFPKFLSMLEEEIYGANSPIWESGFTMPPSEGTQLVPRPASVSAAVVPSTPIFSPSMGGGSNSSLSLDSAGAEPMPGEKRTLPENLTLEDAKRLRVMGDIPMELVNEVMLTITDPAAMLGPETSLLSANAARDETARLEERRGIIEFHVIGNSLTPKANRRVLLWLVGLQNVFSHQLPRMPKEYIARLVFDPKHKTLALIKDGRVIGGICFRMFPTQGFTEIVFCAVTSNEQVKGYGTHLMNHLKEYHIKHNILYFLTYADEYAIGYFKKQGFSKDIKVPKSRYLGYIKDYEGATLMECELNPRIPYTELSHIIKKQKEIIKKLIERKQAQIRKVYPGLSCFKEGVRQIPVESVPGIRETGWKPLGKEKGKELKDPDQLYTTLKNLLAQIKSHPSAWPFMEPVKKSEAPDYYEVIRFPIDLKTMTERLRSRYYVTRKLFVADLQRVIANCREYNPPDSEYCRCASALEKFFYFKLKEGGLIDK
#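 Compounds, pin-transferred from DMSO stocks, meet 20nM GCN5L2 for 15 min before the reaction begins with H3(1-25) peptide (75uM) and acetyl-CoA (70uM). Thiol-reactive ThioGlo1 reports CoA release over 20 min at room temperature.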
# Vif-A3G inh: qHTS for Inhibitors of Vif-A3G Interactions: qHTS; AID 602310, 2012; HeLa A3G-eYFP + Vif (tagged APOBEC3G with the HIV-1 protein that degrades it), YFP fluorescence, overnight; Potency, µM (titrated, usually from 46.1 µM), without a hit: at the top dose activity, negative = active, actives largely listed as inhibitors; hit rate 0.076% among 410,000; also: potency is read from the fitted curve at half-maximal effect; % is scaled to controls: 0 for no effect and ±100 for the full control effect; nearly all actives have a fitted effect of over 60% in size
#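 Read-out is eYFP fluorescence (Ex 488/Em 500-530) from Vif-expressing HeLa A3G-eYFP cells; more signal means A3G escaped Vif-mediated degradation. Cells plated overnight, compound pinned in, incubated overnight at 37 deg C.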
# RGS12 GoLoco inh-1: qHTS Assay for Inhibitors of RGS12 GoLoco Motif Activity (Red Fluorophore); Potency, µM (highest dose often 61.6 µM), for the others: at the top dose activity, negative = inhibition, most hits filed as inhibitors; Guanine nucleotide-binding protein G(i) subunit alpha-1 (Homo sapiens), P63096; hit rate 0.44% among 230,000; AID 880, 2007; Gai1:RGS12 GoLoco peptide FP, rhodamine, 10 min; active = well fitted inhibition curve with a large enough effect, not every such curve was filed as active; inactive = no such curve, though single readings can be large or run the other way; also: potency is read from the fitted curve at half-maximal effect; % is scaled to controls: 0 for no effect and ±100 for the full control effect; nearly all actives have a fitted effect of over 30% in size
# RGS12 GoLoco inh-2: Confirmation qHTS Assay for Inhibitors of RGS12 GoLoco Motif Activity (Red Fluorophore); Potency, µM (highest dose often 57.1 µM), for inactives: at the highest dose activity, negative = inhibition, most hits filed as inhibitors; hit rate 50% among 110; shares compounds with RGS12 GoLoco inh-1; Gai1/rhodamine-RGS12 GoLoco peptide fluorescence polarization; AID 2390, 2010
# HeLa viability: Secondary assay for Activators of Human Pyruvate Kinase M2 isoform - Cell Titer Glo cytotoxicity assay. shares compounds with PKM2 act. HeLa viability, CellTiter-Glo ATP luminescence, 24 h. 230 tested, under 10 active. activity change, negative = cytotoxicity, % at 57.5 µM; also: % of control where 0% means no effect
# GCN5L2 inh-2: qHTS Assay for Inhibitors of GCN5L2: Hit confirmation. AID 588347, 2011. Potency, µM, most hits filed as inhibitors. GCN5L2 HAT, ThioGlo1 CoA fluorescence, 20 min. hit rate 70% among 140. shares compounds with GCN5L2 inh-1
# * marks the source's active call; other numbers are inactive results; u = inconclusive; x = no result shown. The list is not random: actives were taken first. Their share in the collection is about 0.77%. Unless noted, calls follow the shape of the dose curve; as a rule, active = well fitted curve in the direction sought with a large enough effect; inconclusive = small, poorly fitted or top-dose-only effect, or another doubt; inactive = no such curve, though single readings can be large; an effect the other way counts as inactive or inconclusive.
SMILES,Vif-A3F inh,IL-2 act,PKM2 act,GCN5L2 inh-1,Vif-A3G inh,RGS12 GoLoco inh-1,RGS12 GoLoco inh-2,others
Oc1c(Br)c(Br)c(Br)c(Br)c1Br,-1%,0,x,32µM*,-11%,-30%,x,GCN5L2 inh-2=14*
CN(N=O)c1cc(O)ccc1O,x,x,x,u,-19%,5.6µM*,u,
C[N+]12CCC(CC1)C(C(O)(c1ccccc1)c1cccs1)C2 (stereo unspecified),0%,1,-7%,-12%,0%,3.5µM*,25µM*,
O=C(O)CSCC(=O)N(Cc1ccccc1)c1nc(-c2ccccc2)c(-c2ccccc2)s1,0%,-2,-1%,11µM*,-2%,x,x,GCN5L2 inh-2=23*
CC1Cc2cc3c(cc2C(c2ccc(N)cc2)=NN1)OCO3 (stereo unspecified),x,x,x,x,x,-25%,x,
CCn1c(C)[n+](CC(O)COCC2CC=CCC2)c2ccccc21 (stereo unspecified),-12%,-1,-1%,-12%,0%,2.2µM*,14µM*,
Cc1ccc2nc(N3CCN(C)CC3)[nH]c2c1,-9%,-1,-5%,-9%,4%,5%,x,
O=C(COc1ccc(Cl)cc1Cl)N1CCN(C/C=C/c2ccccc2)CC1,-13%,-1,-11%,-13%,-1%,-5%,x,
O=c1cc(CN2CCNCC2)nc2sccn12,3%,-2,x,-1%,0%,x,x,
COC(=O)C1=C(c2ccc(Cl)c(C(F)(F)F)c2)C[C@@H]2CC[C@H]1N2C,-1%,-1,x,-1%,3%,x,x,
CCC[N+](=O)[O-],x,x,x,x,x,-6%,x,
Nc1c(C(=O)NCC2CCCO2)c2nc3ccccc3nc2n1Cc1ccco1 (stereo unspecified),5%,0,18µM*,-20%,2%,21%,x,HeLa viability=-17
C[N+]12CCC(CC1)C(=C(c1ccccc1)c1ccccc1)C2,u,-1,-17%,-4%,-42%,11µM*,14µM*,
O=C(O)CCC(=O)NCCC1=c2ccccc2=N/C1=C\c1c(O)n(Cc2ccc(F)cc2)c(=S)[nH]c1=O,-17%,-1,49%,18µM*,-13%,21%,x,GCN5L2 inh-2=5.1*
CCCCC/C=C\C/C=C\C/C=C\C/C=C\CCCC(=O)NCCO,x,x,x,-5%,x,1%,x,
Clc1cc(Cl)c(Cl)c(Cl)c1,x,x,x,x,x,1%,x,
CCCC[N+]12CCC(CC1)C(Cc1ccccc1)C2 (stereo unspecified),6%,-2,-1%,-1%,0%,2%,4%,

# Screening results deposited in PubChem BioAssay by National Center for Advancing Translational Sciences (NCATS).
